# In PubChem BioAssay (NCATS):
# Records with an inconclusive call do not appear. Entries that show only a call come without a potency. Values without a mark were called inactive. Active and inactive are the calls of the source. The call rests on the fitted dose curve; in most records, active means well fitted cell-killing curve with a large enough effect; inconclusive means small, poorly fitted or top-dose-only effect, or effect the other way; inactive means no such curve, though single readings can be large or run the other way.
# Columns and labels:
# [1] = Viability qHTS for spleen associated tyrosine kinase inhibitor (SYKi) naive MV4-11 cells (AID 1963823); details: MV4-11 AML viability, CellTiter-Glo luminescence, 72 h; series mostly up to 45 µM; further: nearly all actives have a fitted effect of over 40% in size
# Summary of the method: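 Cells: MV4-11, SYK inhibitor naive, 500 per well. Treatment: library compounds, 72 hr, 37 C, 5% CO2. Read-out: CellTiter-Glo luminescence after 10 min RT.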
# [2] = Viability qHTS for spleen associated tyrosine kinase inhibitor (SYKi) drug resistant MV4-11 cells (AID 1963824); details: SYKi-resistant MV4-11 viability, CellTiter-Glo, 72 h; series mostly up to 45 µM; further: nearly all actives have a fitted effect of over 35% in size
# Summary of the method: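 SYK inhibitor-resistant MV4-11 AML cells, 500 per well, added to predispensed compounds and incubated 72 hr at 37 C, 5% CO2. Viability measured by CellTiter-Glo luminescence after 10 min at room temperature.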
# Potency means the concentration at half of the fitted maximal effect.
structure (smiles),measurement,setting,value
CCCC(=O)O[C@@H]1[C@@H]2[C@@H](OC(C)=O)[C@]3(C)C(=O)[C@H]4[C@@H](OC(C)=O)C(C)(C)C[C@H]4[C@]3(C)C(=O)[C@@]2(OC(C)=O)C[C@@H]1C,Potency,[1],inactive
CCOC(=O)c1cnn(-c2ccccc2)c1NC(=O)c1cc2nc(-c3ccco3)cc(C(F)(F)Cl)n2n1,Potency,[1],inactive
same,Potency,[2],inactive
C[C@@H]1CC[C@]2(C(=O)O[C@@H]3O[C@H](CO[C@@H]4O[C@H](CO)[C@@H](O[C@@H]5O[C@@H](C)[C@H](O)[C@@H](O)[C@H]5O)[C@H](O)[C@H]4O)[C@@H](O)[C@H](O)[C@H]3O)CC[C@]3(C)C(=CCC4[C@@]5(C)C[C@@H](O)[C@H](O)[C@@](C)(CO)C5CC[C@]43C)C2[C@H]1C (some centres undefined),viability (% of control),[1],87.5% [at 9.25 µM]
same,"viability, % of control",[2],113% [at 9.25 µM]
C[C@H](NC(c1cccc2[nH]c(=O)c(=O)[nH]c12)P(=O)(O)O)c1ccc(Br)cc1 (some centres undefined),Potency,[1],inactive
same,Potency,[2],14.6 µM (active)
C=C1C(=O)O[C@@H]2[C@H]3C(C)=CC(=O)C3=C(C)CC[C@@H]12,Potency,[1],2.06 µM (active)
same,Potency,[2],0.651 µM (active)
C/C=C/C=C/C(O)=C1/C(=O)[C@]2(C)C(=O)[C@@](C)(O)[C@H]1[C@H]([C@@]1(C)OC(=O)C(C)=C1O)[C@H]2C(=O)CC/C=C/C,Potency,[1],inactive
O=C(CC1CC(c2ccc(F)cc2F)=NO1)N1CCOCC1 (centres undefined),Potency,[1],inactive
same,Potency,[2],inactive
NCCOCCOCCNC(=O)Cc1ccc(Nc2nc(NCc3ccc(F)cc3)nc(NCC3CCCCC3)n2)cc1,Potency,[1],2.31 µM (active)
same,Potency,[2],4.61 µM (active)
CC(C)Oc1ccc(C(=O)NC(CNC(=O)CN(C)C)Cc2ccc(-c3cn4cccc(C(C)O)c4n3)cc2)cc1Cl (centres undefined),Potency,[1],0.13 µM (active)
same,Potency,[2],0.082 µM (active)
CC(C)c1nc(N(C)S(C)(=O)=O)nc(-c2ccc(F)cc2)c1/C=C/[C@@H](O)C[C@@H](O)CC(=O)O,Potency,[1],8.2 µM (active)
same,Potency,[2],2.91 µM (active)
CCc1nn(CCO)c(CC)c1Oc1cc(C#N)cc(C#N)c1,Potency,[1],inactive
same,Potency,[2],inactive
CC1CCC2(C(=O)OC3OC(CO)C(O)C(O)C3O)CCC3(C)C(=CCC4C5(C)CC(O)C(O)C(C)(C(=O)O)C5CCC43C)C2C1(C)O (centres undefined),Potency,[1],inactive
same,Potency,[2],inactive
CCCCC1CCN(CCCC(=O)c2ccccc2C)CC1,Potency,[1],16.4 µM (active)
same,Potency,[2],13 µM (active)
CN1C(=O)c2ccccc2-n2c(nc3ccccc3c2=O)[C@@]12O[C@H]2c1ccccc1,Potency,[1],3.6 µM (active)
same,Potency,[2],inactive
CC(O)(C(=O)O)C1CCC2(C)C1CCC1(C)C2CCC2C3(C)CCC(O)C(C)(COC4OC(CO)C(O)C(O)C4O)C3CCC21C (centres undefined),Potency,[1],inactive
same,Potency,[2],inactive
CC(C)(C)c1ccc(NC(=O)N2CCN(c3ncccc3Cl)CC2)cc1,Potency,[1],3.66 µM (active)
same,Potency,[2],4.11 µM (active)
Cc1cc(-c2ccc(/C=C3\SC(=Nc4ccc(Cl)c(C(=O)O)c4)NC3=O)o2)c([N+](=O)[O-])cc1C,Potency,[1],inactive
same,Potency,[2],inactive
CCC(C)(O)C(O)C(=O)OCc1ccc(O[C@@H]2O[C@H](CO)[C@@H](O)[C@H](O)[C@H]2O)cc1 (some centres undefined),Potency,[1],inactive
same,Potency,[2],inactive
CCCCCOc1ccc(-c2cc(-c3ccc(C(=O)N[C@H]4C[C@@H](O)[C@@H](O)NC(=O)C5[C@@H](O)[C@@H](C)CN5C(=O)C([C@H](O)CC(N)=O)NC(=O)C([C@H](O)[C@@H](O)c5ccc(O)c(OS(=O)(=O)O)c5)NC(=O)C5C[C@@H](O)CN5C(=O)C([C@@H](C)O)NC4=O)cc3)no2)cc1 (some centres undefined),Potency,[1],inactive
same,Potency,[2],inactive
OC[C@@]1(O)CO[C@H](OC[C@H]2O[C@@H](OC(CCCCc3ccc(O)cc3)CCc3ccc(O)cc3)[C@H](O[C@H]3OC[C@](O)(CO)[C@H]3O)[C@@H](O)[C@@H]2O)[C@@H]1O (some centres undefined),Potency,[1],inactive
same,Potency,[2],inactive
C[C@@H]1CN(Cc2ncccn2)C[C@H]1c1nc2c(cnn2C2CCOCC2)c(=O)[nH]1,Potency,[1],inactive
same,Potency,[2],inactive
O=C(/C=C/c1ccc(O)c(O)c1)O[C@H]1[C@H](OC2CCCCC2O)O[C@H](CO)[C@@H](O)[C@@H]1O (some centres undefined),Potency,[1],inactive
same,Potency,[2],inactive
COc1cc(C(=O)OCC2=CCC3C(C(=O)O)=COC(O[C@@H]4O[C@H](CO)[C@@H](O)[C@H](O)[C@H]4O)C23)ccc1O (some centres undefined),Potency,[1],inactive
same,Potency,[2],inactive
Cc1ccc(C2(C(=O)N3CCC(n4nc(-c5ccccc5)oc4=O)CC3)CC2)cc1,Potency,[1],inactive
same,Potency,[2],inactive
Cn1cc(-c2cnn3c(N)c(Br)c(C4CCCNC4)nc23)cn1 (centres undefined),Potency,[1],0.291 µM (active)
same,Potency,[2],0.461 µM (active)
NC(=O)C1=C(O)[C@@]2(O)C(=O)C3=C(O)c4c(O)cccc4C[C@H]3C[C@H]2CC1=O,Potency,[1],3.32 µM (active)
same,Potency,[2],2.63 µM (active)
CC1(C)CC2C(O)C3=C(CC(C)(O)C2C1)C(=O)OC3O (centres undefined),Potency,[1],inactive
same,Potency,[2],inactive
O=C(/C=C/c1ccc(O)cc1)O[C@H]1[C@H](OC2CCCCC2O)O[C@H](CO)[C@@H](O)[C@@H]1O (some centres undefined),Potency,[1],inactive
same,Potency,[2],inactive
CNC(=O)COC(=O)NCCC1CCN(c2cccc(C)n2)CC1,Potency,[1],inactive
same,Potency,[2],inactive
C=C1C(O)CC2C(C(=O)O)=COC(O[C@@H]3O[C@H](COC(=O)/C=C/c4ccc(O)cc4)[C@@H](O)[C@H](O)[C@H]3O)C12 (some centres undefined),Potency,[1],inactive
same,Potency,[2],inactive
COc1cc2c(cc1OC)C(C(C(=O)N(CCc1ccc(OC)c(OC)c1OC)CCc1ccc(OC)c(OC)c1OC)c1ccccc1)=NCC2 (centres undefined),Potency,[1],15 µM (active)
same,Potency,[2],21.1 µM (active)
O=C(c1cc2c(cc1F)OC(c1ccc(F)cc1)(c1ccc(Cl)cc1Cl)O2)N1CCOCC1 (centres undefined),Potency,[1],inactive
same,Potency,[2],inactive
COCC(c1ccc(C(F)(F)F)cc1)N1CCN(C2(C)CCN(C(=O)c3c(C)ncnc3C)CC2)CC1C (centres undefined),Potency,[1],inactive
same,Potency,[2],inactive
CC1OC(=O)C[C@@H]2C(C(=O)O)=CO[C@@H](O[C@H]3O[C@H](CO)[C@@H](O)[C@H](O)[C@H]3O)[C@H]12 (some centres undefined),Potency,[1],inactive
same,Potency,[2],inactive
CC12CCC3c4ccc(O)cc4CCC3C1CC(OC1OC(C(=O)O)C(O)C(O)C1O)C2O (centres undefined),Potency,[1],inactive
same,Potency,[2],inactive
CS(=O)(=O)c1ccc([C@@H](CC2CCCC2)C(=O)Nc2cnccn2)cc1Cl,Potency,[1],31.6 µM (active)
same,Potency,[2],25.1 µM (active)
O=C(Nc1cc(-c2ccccc2)nn1-c1ccccc1)c1ccc([N+](=O)[O-])cc1,Potency,[1],inactive
same,Potency,[2],18.4 µM (active)
Cc1nc(CNc2ncnc3ccc(-c4ccc5c(c4)OCO5)cc23)cs1,Potency,[1],14.6 µM (active)
same,Potency,[2],23.1 µM (active)
NC1CCCCN(c2c(F)cc3c(=O)c(C(=O)O)cn(C4CC4)c3c2Cl)C1 (centres undefined),Potency,[1],inactive
same,Potency,[2],inactive
COc1cc(/C=C/C(=O)O[C@H]2[C@H](O)[C@@H](CO)O[C@@]2(CO)O[C@H]2O[C@H](COC(=O)c3ccc(O)cc3)[C@@H](O)[C@H](O)[C@H]2O)cc(OC)c1OC,Potency,[1],inactive
same,Potency,[2],inactive
CN(C)CCN(Cc1ccc(-c2ccc(CNCCc3ccccc3)cc2)cc1)C(=O)CCC1CCCC1,Potency,[1],1.03 µM (active)
same,Potency,[2],0.92 µM (active)
C[C@@H]1C[C@@H](O)[C@@]23CO[C@@H](O)[C@@H]2CCC[C@@H]3[C@@]12C[C@@H](c1ccoc1)OC2=O,Potency,[1],inactive
same,Potency,[2],inactive
Cc1onc(C(=O)N2CCN(C(c3ccc(Cl)cc3)c3ccc(Cl)cc3)CC2)c1[N+](=O)[O-],Potency,[1],4.11 µM (active)
same,Potency,[2],4.61 µM (active)
C/C1=C\C[C@H](O[C@@H]2O[C@H](CO)[C@@H](O)[C@H](O)[C@H]2O)/C(C)=C/[C@H]2OC(=O)[C@H](C)[C@@H]2CC1,Potency,[1],inactive
same,Potency,[2],inactive
Cc1nc2c(O)cccc2c(=O)[nH]1,Potency,[1],inactive
same,Potency,[2],inactive
CCC(C)CNCC(=O)N1CCc2sccc2C1COc1cccc(C)c1 (centres undefined),Potency,[1],9.2 µM (active)
same,Potency,[2],9.2 µM (active)
COc1ccc(O[C@@H]2O[C@H](CO)[C@@H](O)[C@H](O)[C@H]2O)cc1OC,Potency,[1],inactive
same,Potency,[2],inactive
C[C@]12CC[C@@H]3c4ccc(O)cc4CC[C@H]3[C@@H]1C[C@@H](O[C@@H]1O[C@H](C(=O)O)[C@@H](O)[C@H](O)[C@H]1O)[C@@H]2O,Potency,[1],inactive
same,Potency,[2],inactive
